Experimental data: the supplement of paper PMC6279402
Counter-ions that a name gives are not always drawn. ± gives the standard deviation of the averaged measurements.

Test system: A549
Test: relative viability (normalised to negative control = 1, bortezomib = 0) (fraction); higher = less cytotoxic
Settings: inflammatory serum-free RHB-A with cytokines + LPS, 5 d + 24 h CellTiter-Blue
[1] = compound 30 nM, GSK126 pretreatment: 5 uM GSK126
[2] = compound 30 nM, GSK126 pretreatment: none (vehicle)
[3] = compound 300 nM, GSK126 pretreatment: 5 uM GSK126
[4] = compound 300 nM, GSK126 pretreatment: none (vehicle)

SMILES	relative viability [1]	relative viability [2]	relative viability [3]	relative viability [4]
CNC(=O)c1c(F)cccc1Nc1nc(Nc2cc3c(cc2OC)CCN3C(=O)CN(C)C)nc2[nH]ccc12	0.762 ± 0.059	0.792 ± 0.067	0.295 ± 0.019	0.431 ± 0.015
NC(=O)NO [Hydroxyurea]	0.998 ± 0.13	1.05 ± 0.1	1.09 ± 0.071	1.06 ± 0.05
CCc1c2c(nc3ccc(OC(=O)N4CCC(N5CCCCC5)CC4)cc13)-c1cc3c(c(=O)n1C2)COC(=O)[C@]3(O)CC [Irinotecan HCl; Irinotecan hydrochloride]	0.898 ± 0.038	0.895 ± 0.018	0.931 ± 0.037	0.917 ± 0.031
CN(Cc1cnc2nc(N)nc(N)c2n1)c1ccc(C(=O)N[C@@H](CCC(=O)O)C(=O)O)cc1 [Methotrexate hydrate; Methotrexate]	0.813 ± 0.055	0.84 ± 0.052	0.797 ± 0.17	0.947 ± 0.086
O=C1NC(=O)/C(=C/c2ccc(-c3ccc(F)cc3O)o2)S1	0.977 ± 0.15	0.857 ± 0.062	0.744 ± 0.082	0.839 ± 0.1
Nc1nc(F)nc2c1ncn2[C@@H]1O[C@H](COP(=O)(O)O)[C@@H](O)[C@@H]1O [Fludarabine; Fludarabine phosphate]	0.858 ± 0.071	0.879 ± 0.098	0.891 ± 0.089	0.842 ± 0.055
Cc1ccc(-c2cc(C(F)(F)F)nn2-c2ccc(S(N)(=O)=O)cc2)cc1 [Celecoxib]	0.842 ± 0.065	0.787 ± 0.09	0.783 ± 0.13	0.908 ± 0.14
Cc1c2oc3c(C)ccc(C(=O)N[C@@H]4C(=O)N[C@H](C(C)C)C(=O)N5CCC[C@H]5C(=O)N(C)CC(=O)N(C)[C@@H](C(C)C)C(=O)O[C@@H]4C)c3nc-2c(C(=O)N[C@@H]2C(=O)N[C@H](C(C)C)C(=O)N3CCC[C@H]3C(=O)N(C)CC(=O)N(C)[C@@H](C(C)C)C(=O)O[C@@H]2C)c(N)c1=O [Dactinomycin]	-0.00158 ± 0.00097	0.00574 ± 0.0057	-0.00171 ± 0.00059	0.00607 ± 0.0081
N#CC1(c2ccc(NC(=O)c3cccnc3NCc3ccncc3)cc2)CCCC1 [Apatinib (YN968D1)]	0.83 ± 0.072	0.853 ± 0.054	0.936 ± 0.085	0.9943 ± 0.005
COc1cc2c(Oc3ccc(NC(=O)C4(C(=O)Nc5ccc(F)cc5)CC4)cc3F)ccnc2cc1OCCCN1CCOCC1	0.797 ± 0.081	0.789 ± 0.037	0.57 ± 0.1	0.573 ± 0.074
CNC(=O)c1cc(Oc2ccc(NC(=O)Nc3ccc(Cl)c(C(F)(F)F)c3)c(F)c2)ccn1 [Regorafenib; BAY 73-4506(Regorafenib)]	0.913 ± 0.055	0.892 ± 0.016	1.02 ± 0.031	0.913 ± 0.014
Cc1[nH]c(/C=C2\C(=O)Nc3ccc(S(=O)(=O)N(C)c4cccc(Cl)c4)cc32)c(C)c1C(=O)N1CCN(C)CC1	0.89 ± 0.053	0.887 ± 0.099	1.03 ± 0.01	1.03 ± 0.01
CCOc1cc2ncc(C#N)c(Nc3ccc(F)c(Cl)c3)c2cc1NC(=O)/C=C/CN(C)C [Pelitinib]	0.562 ± 0.038	0.504 ± 0.012	0.0719 ± 0.015	0.0851 ± 0.02
CN(C)c1ccc(-c2nc3ncc(Cl)c(N4CCN(CC(=O)Nc5nccs5)CC4)c3[nH]2)cc1	0.997 ± 0.11	0.983 ± 0.091	1.1 ± 0.097	1.07 ± 0.066
Cc1ccc(Nc2nccc(N(C)c3ccc4c(C)n(C)nc4c3)n2)cc1S(N)(=O)=O [Pazopanib Hydrochloride]	0.972 ± 0.12	0.935 ± 0.081	1.11 ± 0.096	1.09 ± 0.12
Cn1c(=O)c(F)c(Nc2ccc(I)cc2F)c2c(=O)n(C[C@@H](O)CO)cnc21	0.156 ± 0.017	0.1847 ± 0.0015	0.0544 ± 0.0097	0.0397 ± 0.0058
C=CC(=O)Nc1cccc(Oc2nc(Nc3ccc(N4CCN(C)CC4)cc3OC)ncc2Cl)c1	0.978 ± 0.051	0.897 ± 0.034	0.782 ± 0.086	0.87 ± 0.095
Cc1cnc(Nc2ccc(N3CCN(C)CC3)cc2)nc1Nc1cccc(S(=O)(=O)NC(C)(C)C)c1	1.22 ± 0.15	1.2 ± 0.08	1.2 ± 0.023	1.27 ± 0.053
Clc1ccc(C(c2ccccc2Cl)C(Cl)Cl)cc1 (configuration not stated)	0.827 ± 0.1	0.804 ± 0.093	0.832 ± 0.16	0.983 ± 0.12
COc1cc2ncnc(Nc3ccc(F)c(Cl)c3)c2cc1OCCCN1CCOCC1 [Gefitinib(Iressa); Gefitinib]	0.922 ± 0.11	0.873 ± 0.084	0.488 ± 0.11	0.472 ± 0.045
Cn1nnc2c(C(N)=O)ncn2c1=O [Temozolomide]	0.831 ± 0.044	0.837 ± 0.029	0.828 ± 0.067	0.943 ± 0.061
CO[C@H]1C[C@@H]2CC[C@@H](C)[C@@](O)(O2)C(=O)C(=O)N2CCCC[C@H]2C(=O)O[C@H]([C@H](C)C[C@@H]2CC[C@@H](OC(=O)C(C)(CO)CO)[C@H](OC)C2)CC(=O)[C@H](C)/C=C(\C)[C@@H](O)[C@@H](OC)C(=O)[C@H](C)C[C@H](C)/C=C/C=C/C=C/1C [CCI-779; Temsirolimus]	0.532 ± 0.038	0.541 ± 0.034	0.46 ± 0.069	0.531 ± 0.028

SMILES	relative viability [1]	relative viability [2]	relative viability [3]	relative viability [4]
O=C(NOC[C@H](O)CO)c1ccc(F)c(F)c1Nc1ccc(I)cc1F	0.213 ± 0.035	0.291 ± 0.011	0.108 ± 0.017	0.112 ± 0.0091
COc1c2occc2cc2ccc(=O)oc12 [Methoxsalen]	0.902 ± 0.065	0.883 ± 0.11	0.881 ± 0.026	0.906 ± 0.057
O=C(c1ccc(OCCN2CCCCC2)cc1)c1c(-c2ccc(O)cc2)sc2cc(O)ccc12 [Raloxifene HCl; Raloxifene hydrochloride]	0.955 ± 0.064	0.897 ± 0.094	0.961 ± 0.043	0.987 ± 0.058
O=C1c2ccccc2-c2n[nH]c3cccc1c23	0.785 ± 0.1	0.796 ± 0.078	0.801 ± 0.075	0.894 ± 0.15
CCN1CCN(Cc2ccc(-c3cc4c(N[C@H](C)c5ccccc5)ncnc4[nH]3)cc2)CC1	0.695 ± 0.092	0.693 ± 0.028	0.446 ± 0.042	0.414 ± 0.068
Nc1ncn([C@H]2C[C@H](O)[C@@H](CO)O2)c(=O)n1 [5-Aza-2'-deoxycytidine; Decitabine]	0.841 ± 0.15	0.715 ± 0.17	0.86 ± 0.18	0.836 ± 0.13
CNC(=O)c1cc(Oc2ccc(NC(=O)Nc3ccc(Cl)c(C(F)(F)F)c3)cc2)ccn1 [Sorafenib tosylate; Sorafenib; Sorafenib Tosylate]	1.12 ± 0.089	1.04 ± 0.039	1.12 ± 0.18	1.1 ± 0.1
C/C(=C\c1csc(C)n1)[C@@H]1C[C@@H]2O[C@]2(C)CCC[C@H](C)[C@H](O)[C@@H](C)C(=O)C(C)(C)[C@@H](O)CC(=O)N1 [Ixabepilone]	0.464 ± 0.084	0.269 ± 0.068	0.386 ± 0.016	0.288 ± 0.043
Cc1ccc(S(=O)(=O)Nc2nc3ccccc3nc2Nc2ccc3nsnc3c2)cc1	0.8 ± 0.092	0.774 ± 0.06	0.748 ± 0.14	0.842 ± 0.06
Nc1ccn([C@@H]2O[C@H](CO)[C@@H](O)[C@@H]2O)c(=O)n1	0.833 ± 0.016	0.79 ± 0.088	0.668 ± 0.094	0.475 ± 0.1
O=c1ncn2nc(Sc3ccc(F)cc3F)ccc2c1-c1c(Cl)cccc1Cl	0.831 ± 0.12	0.867 ± 0.11	1.12 ± 0.12	1.03 ± 0.16
COc1cccc2c1C(=O)c1c(O)c3c(c(O)c1C2=O)C[C@@](O)(C(C)=O)C[C@@H]3O[C@H]1C[C@H](N)[C@H](O)[C@H](C)O1 [Daunorubicin hydrochloride; Daunorubicin HCl]	0.839 ± 0.095	0.765 ± 0.056	0.133 ± 0.019	0.143 ± 0.021
Cc1[nH]c(/C=C2\C(=O)Nc3ccccc32)c(C)c1CCC(=O)O	0.78 ± 0.0017	0.775 ± 0.032	0.786 ± 0.08	0.772 ± 0.029
S=P(N1CC1)(N1CC1)N1CC1 [Thiotepa]	1.01 ± 0.054	0.949 ± 0.017	0.919 ± 0.064	0.935 ± 0.032
OCCn1cc(-c2cnc3nnn(Cc4ccc5ncccc5c4)c3n2)cn1	0.969 ± 0.045	0.9847 ± 0.0075	0.972 ± 0.058	0.9557 ± 0.0093
CN1CC[C@H](c2c(O)cc(O)c3c(=O)cc(-c4ccccc4Cl)oc23)[C@H](O)C1 [Flavopiridol hydrochloride]	0.774 ± 0.011	0.785 ± 0.025	0.00358 ± 0.0037	0.00865 ± 0.0022
C[C@]12CC[C@@H]3c4ccc(O)cc4C[C@@H](CCCCCCCCC[S+]([O-])CCCC(F)(F)C(F)(F)F)[C@H]3[C@@H]1CC[C@@H]2O (some centres not stated) [Fulvestrant]	0.901 ± 0.098	0.836 ± 0.039	0.85 ± 0.065	0.855 ± 0.024
Cc1cc(Nc2cc(N3CCN(C)CC3)nc(/C=C/c3ccccc3)n2)n[nH]1	0.897 ± 0.13	0.929 ± 0.11	0.827 ± 0.17	0.769 ± 0.04
COc1cc([C@@H]2c3cc4c(cc3[C@@H](O[C@@H]3O[C@@H]5CO[C@@H](c6cccs6)O[C@H]5[C@H](O)[C@H]3O)[C@H]3COC(=O)[C@H]23)OCO4)cc(OC)c1O [Teniposide]	0.861 ± 0.062	0.777 ± 0.076	0.685 ± 0.037	0.544 ± 0.072
C#CCC(Cc1cnc2nc(N)nc(N)c2n1)c1ccc(C(=O)N[C@@H](CCC(=O)O)C(=O)O)cc1 (some centres not stated) [pralatrexate]	0.878 ± 0.027	0.859 ± 0.075	0.765 ± 0.068	0.896 ± 0.06
Cc1ccc(C(=O)Nc2cccc(C(F)(F)F)c2)cc1Nc1nc(-c2cccnc2)nc2c1cnn2C	0.992 ± 0.12	0.959 ± 0.17	1.01 ± 0.13	1.06 ± 0.15
